# Records with an inconclusive call do not appear. Entries that show only a call come without a potency. Active and inactive are the calls of the source. Calls follow the shape of the dose curve; as a rule, active = well fitted curve in the direction sought with a large enough effect; inconclusive = small, poorly fitted or top-dose-only effect, or another doubt; inactive = no such curve, though single readings can be large; an effect the other way counts as inactive or inconclusive.
# Columns and labels:
# [1] = target: Aldehyde dehydrogenase, mitochondrial (Homo sapiens) (UniProt P05091); experiment: qHTS for Inhibitors of the Aldehyde Dehydrogenase Family (ALDH2) Primary screen (AID 2061308); also: nearly all actives have a fitted effect of over 55% in size
# [2] = target: Retinaldehyde dehydrogenase 3 (Homo sapiens) (UniProt P47895); experiment: qHTS for Inhibitors of the Aldehyde Dehydrogenase Family (ALDH1A3) Primary screen (AID 2061315)
SMILES,Potency [1],Potency [2]
O=C(NC1CCCc2c1cnn2-c1ccc(F)cc1F)c1cccc(=O)[nH]1 (stereo not given),inactive,inactive
COc1ccc(C2Nc3ccccc3C(=O)N2Cc2cccnc2)cc1COc1c(C)cccc1C (stereo not given),inactive,inactive
Brc1ccc(-c2csc(N3CCNCC3)n2)cc1,inactive,inactive
Cc1cc(NS(=O)(=O)c2ccc(NC(=O)Cc3ccc(Cl)c(F)c3)cc2)no1,inactive,inactive
Clc1cccc(-c2ccc3ncnc(NCc4ccc5c(c4)OCO5)c3c2)c1,inactive,inactive
N#CN1CCC(NC(=O)c2cccc(C(F)(F)F)c2)CC1,inactive,inactive
CC(=O)Nc1sc2c(c1-c1nc3ccccc3s1)CCCN(C(C)C)C2,inactive,inactive
CCOC(=O)c1ccc(-n2c(C)cc(-c3nnc4n3CCCCC4)c2C)cc1,inactive,inactive
COCCNc1nc(C)nc2c1nc(-c1ccccc1)n2CCN1CCCCC1,inactive,inactive
O=C1CCCC2=C1C(c1[nH]ncc1Cl)N=C(Nc1nc3cc([S+](=O)([O-])N4CCOCC4)ccc3o1)N2 (stereo not given),inactive,inactive
Cc1ccc(S(=O)(=O)Nc2cnccc2C(=O)Nc2ccc(-n3cncn3)cc2)cc1,inactive,inactive
N#Cc1ccccc1CNc1nc2ncc(Br)cc2[nH]1,inactive,inactive
O=c1[nH]ccc2nc(-c3ccc(CN4CCC(c5nc(-c6ccccn6)n[nH]5)CC4)cc3)c(-c3ccccc3)cc12,inactive,inactive
Cc1cc(C)nc(NC(=S)N2CCN(c3cccc(C#N)c3)CC2)c1,inactive,inactive
O=C(Nc1ncc(Cc2ccc(C(F)(F)F)cc2)s1)c1ccc(-c2cccc([N+](=O)[O-])c2)o1,inactive,inactive

# — PubChem BioAssay (NCATS)
